# Data taken from publication PMC5700166.
# Changes are numbered by the printed parent chain.
# Assays:
# Experiment in all cases: protein-binding microarray (PBM); PBM: ~300 nM protein, 6 mM HEPES pH 7.8, 80 mM KCl, 0.5 mM EDTA, 0.5 mM EGTA, 6% glycerol, 35 ng/ul poly-dIdC, 1% milk, 1 h, room temperature; Ap Aiptasia and Nv Nematostella (sea anemones) / Co Capsaspora / Aq Amphimedon (sponge) / Dm Drosophila / Hu human; RHD is the Rel homology domain; high values mean tight binding
# Details in all cases: dsDNA, one strand shown
# GST-Ap-NF-kB RHD = target: T1, GST-Ap-NF-kB RHD (Exaiptasia pallida (Aiptasia), UniProt A0A913YAJ5 2-422)
# T1 sequence: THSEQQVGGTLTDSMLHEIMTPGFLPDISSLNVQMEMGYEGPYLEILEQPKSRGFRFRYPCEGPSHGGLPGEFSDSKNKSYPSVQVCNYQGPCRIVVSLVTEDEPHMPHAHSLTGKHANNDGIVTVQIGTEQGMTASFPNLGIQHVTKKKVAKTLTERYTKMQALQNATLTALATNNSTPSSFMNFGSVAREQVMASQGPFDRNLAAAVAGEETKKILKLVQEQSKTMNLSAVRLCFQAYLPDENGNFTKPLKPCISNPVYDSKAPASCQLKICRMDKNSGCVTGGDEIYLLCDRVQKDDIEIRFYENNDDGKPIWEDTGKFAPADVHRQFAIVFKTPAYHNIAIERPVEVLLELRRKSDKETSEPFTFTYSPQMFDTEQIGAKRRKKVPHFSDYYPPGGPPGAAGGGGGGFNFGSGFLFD
# [1] = target: T2, GST-Nv-NF-kB (Cys allele) (Nematostella vectensis, UniProt E5G601 2-411)
# T2 sequence: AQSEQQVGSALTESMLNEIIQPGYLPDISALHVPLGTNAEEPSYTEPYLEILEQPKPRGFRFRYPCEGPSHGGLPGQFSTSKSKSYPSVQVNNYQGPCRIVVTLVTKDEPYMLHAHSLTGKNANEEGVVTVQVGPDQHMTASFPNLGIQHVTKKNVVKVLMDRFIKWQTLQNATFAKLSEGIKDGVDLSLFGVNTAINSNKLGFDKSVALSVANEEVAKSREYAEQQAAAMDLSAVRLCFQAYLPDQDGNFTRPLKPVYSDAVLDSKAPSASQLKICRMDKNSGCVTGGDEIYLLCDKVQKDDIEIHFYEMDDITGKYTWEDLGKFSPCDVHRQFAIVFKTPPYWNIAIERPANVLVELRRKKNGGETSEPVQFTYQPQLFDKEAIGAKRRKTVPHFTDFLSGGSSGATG
# [2] = target: T3, GST-Nv-NF-kB (Ser allele) (Nematostella vectensis, UniProt A7UNT2 2-411)
# T3 sequence: T2 sequence with Q21R, C66S, S207N, E215Q, V217A, E225K, A268E, D399E
# GST-Co-NF-kB = target: T4, GST-Co-NF-kB (Capsaspora owczarzaki, UniProt F1ARL5 200-546)
# T4 sequence: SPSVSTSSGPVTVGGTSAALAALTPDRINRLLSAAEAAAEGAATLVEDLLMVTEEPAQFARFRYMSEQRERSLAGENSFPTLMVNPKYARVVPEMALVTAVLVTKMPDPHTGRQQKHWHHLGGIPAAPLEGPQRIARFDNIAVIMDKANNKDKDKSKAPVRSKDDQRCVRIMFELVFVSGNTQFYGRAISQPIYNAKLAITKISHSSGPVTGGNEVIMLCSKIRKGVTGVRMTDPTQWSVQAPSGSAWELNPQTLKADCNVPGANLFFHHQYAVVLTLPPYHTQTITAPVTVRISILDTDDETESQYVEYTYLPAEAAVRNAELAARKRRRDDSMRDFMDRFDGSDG
# GST-Dm-Relish = target: T5, GST-Dm-Relish (Drosophila melanogaster, UniProt Q94527 99-473)
# T5 sequence: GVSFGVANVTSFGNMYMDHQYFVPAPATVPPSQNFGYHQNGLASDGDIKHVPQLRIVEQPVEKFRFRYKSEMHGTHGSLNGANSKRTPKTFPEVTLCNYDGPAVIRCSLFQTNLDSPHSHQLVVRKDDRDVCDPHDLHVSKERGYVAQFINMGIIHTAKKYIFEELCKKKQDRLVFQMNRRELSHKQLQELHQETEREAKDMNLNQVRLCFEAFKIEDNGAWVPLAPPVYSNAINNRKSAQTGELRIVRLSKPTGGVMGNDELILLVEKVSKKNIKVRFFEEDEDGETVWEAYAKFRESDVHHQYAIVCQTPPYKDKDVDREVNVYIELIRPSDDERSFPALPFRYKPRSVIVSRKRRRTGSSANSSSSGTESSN
# GST-Aq-NF-kB = target: T6, GST-Aq-NF-kB (Amphimedon queenslandica, UniProt A9Y5G7 2-389)
# T6 sequence: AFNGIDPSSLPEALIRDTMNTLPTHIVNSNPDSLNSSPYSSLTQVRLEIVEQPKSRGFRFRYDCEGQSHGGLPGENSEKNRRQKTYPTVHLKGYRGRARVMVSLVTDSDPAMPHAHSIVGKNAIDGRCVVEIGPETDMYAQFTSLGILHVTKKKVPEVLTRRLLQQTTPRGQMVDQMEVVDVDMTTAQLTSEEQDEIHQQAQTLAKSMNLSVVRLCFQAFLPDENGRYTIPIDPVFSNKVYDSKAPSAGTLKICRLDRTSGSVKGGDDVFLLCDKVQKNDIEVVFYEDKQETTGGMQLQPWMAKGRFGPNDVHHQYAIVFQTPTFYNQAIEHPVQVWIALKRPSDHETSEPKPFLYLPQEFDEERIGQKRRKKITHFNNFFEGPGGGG
# GST-Hu-p50 = GST-Hu-p50 (Homo sapiens, UniProt P19838 7-356)
# Sequence of GST-Hu-p50 (P19838 7-356): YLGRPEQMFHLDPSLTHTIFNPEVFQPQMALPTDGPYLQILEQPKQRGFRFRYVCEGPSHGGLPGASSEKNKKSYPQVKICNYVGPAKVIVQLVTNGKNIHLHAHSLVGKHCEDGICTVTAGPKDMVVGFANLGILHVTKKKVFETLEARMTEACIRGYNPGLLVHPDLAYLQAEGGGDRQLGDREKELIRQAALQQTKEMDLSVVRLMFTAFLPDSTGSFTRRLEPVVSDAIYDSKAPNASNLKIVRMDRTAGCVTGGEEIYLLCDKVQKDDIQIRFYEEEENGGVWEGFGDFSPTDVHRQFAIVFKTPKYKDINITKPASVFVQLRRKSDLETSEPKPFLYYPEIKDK
Sequence,binding signal (GST-Ap-NF-kB RHD) [z-score],binding signal [1] [z-score],binding signal [2] [z-score],binding signal (GST-Co-NF-kB) [z-score],binding signal (GST-Dm-Relish) [z-score],binding signal (GST-Aq-NF-kB) [z-score],binding signal (GST-Hu-p50) [z-score]
CCGATTAACATCATAATTCCCCATGATGTTAATCGGGTCTTGATTCGCTTGACGCTGCTG,6.71,8.63,8.94,6.68,4.84,5.33,6.35
CCGATTAACATCAAATTCCCCCATGATGTTAATCGGGTCTTGATTCGCTTGACGCTGCTG,8.6,8.92,9.99,9.97,7.71,6.9,7.09
CCGATTAACATCAATCTTCCCCCTGATGTTAATCGGGTCTTGATTCGCTTGACGCTGCTG,5.77,6.99,7.73,9.37,4.07,6.23,6.3
CCGATTAACATCAGGGAAAGTTATGATGTTAATCGGGTCTTGATTCGCTTGACGCTGCTG,3.92,6.93,6.19,4.08,2.29,6.81,4.76
CCGATTAACATCAAAATCCCCCTTGATGTTAATCGGGTCTTGATTCGCTTGACGCTGCTG,10.1,10.7,12.1,6.3,10.2,8.68,8.9
CCGATTAACATCAGCATTCCCCCTGATGTTAATCGGGTCTTGATTCGCTTGACGCTGCTG,7.2,7.59,7.61,6.59,4.53,5.57,6.18
CCGATTAACATCAAACAATCCCCTGATGTTAATCGGGTCTTGATTCGCTTGACGCTGCTG,7.46,7.94,9.07,3.49,5.32,6.2,6.29
CCGATTAACATCACTATATTCCCTGATGTTAATCGGGTCTTGATTCGCTTGACGCTGCTG,3.08,3.16,3.56,3.19,1.62,2.6,1.77
CCGATTAACATCAGGGCAACCCCTGATGTTAATCGGGTCTTGATTCGCTTGACGCTGCTG,3.77,2.55,1.13,1.28,4.15,5.95,3.08
CCGATTAACATCAAACTTCCCCTTGATGTTAATCGGGTCTTGATTCGCTTGACGCTGCTG,6.88,9.28,9.81,5.46,7.55,7.66,6.98
CCGATTAACATCAGGGGAAGAACTGATGTTAATCGGGTCTTGATTCGCTTGACGCTGCTG,4.9,5.96,6.48,6.9,9.56,5.61,4.93
CCGATTAACATCAAATTCCCCCGTGATGTTAATCGGGTCTTGATTCGCTTGACGCTGCTG,9.52,8.91,9.58,11,8.23,7.32,7.06
CCGATTAACATCACGAATTCCCCTGATGTTAATCGGGTCTTGATTCGCTTGACGCTGCTG,8.93,10.1,10.9,7.11,6.96,6.73,6.95
CCGATTAACATCAAGGGGGTTCCTGATGTTAATCGGGTCTTGATTCGCTTGACGCTGCTG,9.16,6.77,6.26,1.68,10.4,7.2,6.65
CCGATTAACATCAGGGGAGGTAATGATGTTAATCGGGTCTTGATTCGCTTGACGCTGCTG,2.69,2.66,4.61,3.71,1.22,2.71,2.14
CCGATTAACATCAACAATTCCCCTGATGTTAATCGGGTCTTGATTCGCTTGACGCTGCTG,7.89,8.85,10.8,7.14,5.11,5.93,6.81
CCGATTAACATCAGGGGTAATTATGATGTTAATCGGGTCTTGATTCGCTTGACGCTGCTG,3.8,4.02,4.62,6.05,2.03,3.96,4.51
CCGATTAACATCAATCTCCCCCATGATGTTAATCGGGTCTTGATTCGCTTGACGCTGCTG,6.53,4.32,6.24,8.65,2.05,3.51,5.94
CCGATTAACATCAGGGGGTGGTATGATGTTAATCGGGTCTTGATTCGCTTGACGCTGCTG,3.21,2.77,3.98,2.91,2.01,3.38,3.67

Sequence,binding signal (GST-Ap-NF-kB RHD) [z-score],binding signal [1] [z-score],binding signal [2] [z-score],binding signal (GST-Co-NF-kB) [z-score],binding signal (GST-Dm-Relish) [z-score],binding signal (GST-Aq-NF-kB) [z-score],binding signal (GST-Hu-p50) [z-score]
CCGATTAACATCACATTTCCCCCTGATGTTAATCGGGTCTTGATTCGCTTGACGCTGCTG,6.84,6.99,10.2,9.84,4.03,5.23,6.55
CCGATTAACATCAGGGGAGAAACTGATGTTAATCGGGTCTTGATTCGCTTGACGCTGCTG,4.39,4.53,5.55,7.07,5.35,3.64,4.05
CCGATTAACATCAATTTTCCCCCTGATGTTAATCGGGTCTTGATTCGCTTGACGCTGCTG,7.68,8.57,11.2,12,4.81,6.79,7.47
CCGATTAACATCAGGGGGTTTTATGATGTTAATCGGGTCTTGATTCGCTTGACGCTGCTG,9.65,9.57,10.2,3.52,10,8.21,7.82
CCGATTAACATCACAATTCCCCCTGATGTTAATCGGGTCTTGATTCGCTTGACGCTGCTG,7.95,8.27,9.39,8.14,5.44,6.33,7
CCGATTAACATCAGGGAAATCCCTGATGTTAATCGGGTCTTGATTCGCTTGACGCTGCTG,9.75,11.4,9.68,4.02,10.3,10.9,7.17
CCGATTAACATCACGGGTTCCCCTGATGTTAATCGGGTCTTGATTCGCTTGACGCTGCTG,7.55,5.61,6.62,5.5,7.65,4.79,4.64
CCGATTAACATCAAGGGAACTCCTGATGTTAATCGGGTCTTGATTCGCTTGACGCTGCTG,3.72,3.17,1.27,1.28,5.67,4.45,2.28
CCGATTAACATCAGGAATCCCCATGATGTTAATCGGGTCTTGATTCGCTTGACGCTGCTG,8.61,8.08,7.76,3.4,9.13,6.35,6.22
CCGATTAACATCAGGGGAGTTCATGATGTTAATCGGGTCTTGATTCGCTTGACGCTGCTG,5.95,4.23,4.73,3.54,3.15,3.96,4.11
CCGATTAACATCAAAAATTACCCTGATGTTAATCGGGTCTTGATTCGCTTGACGCTGCTG,4.2,7.43,7.03,4.09,6.42,6.93,5.22
CCGATTAACATCAGCTAATTCCCTGATGTTAATCGGGTCTTGATTCGCTTGACGCTGCTG,1.96,3.33,3.36,1.82,1.18,3.15,2.27
CCGATTAACATCACCTTTTCCCCTGATGTTAATCGGGTCTTGATTCGCTTGACGCTGCTG,6.24,6.89,8.88,8.71,2.77,4.69,5.94
CCGATTAACATCAGGTATCCCCATGATGTTAATCGGGTCTTGATTCGCTTGACGCTGCTG,5.17,3.31,4.07,3.11,5,3,3
CCGATTAACATCAGGGGGGGCTATGATGTTAATCGGGTCTTGATTCGCTTGACGCTGCTG,4.3,3.34,3.58,5.06,4.12,4.07,4.09
CCGATTAACATCAATAATTCCCCTGATGTTAATCGGGTCTTGATTCGCTTGACGCTGCTG,8.52,10.6,11.8,8.63,7.98,7.59,6.96
CCGATTAACATCAGGGGGAAAACTGATGTTAATCGGGTCTTGATTCGCTTGACGCTGCTG,8.4,8.08,9.8,11.7,7.59,7.21,7.47
CCGATTAACATCACGGGAAAACCTGATGTTAATCGGGTCTTGATTCGCTTGACGCTGCTG,4.2,4.49,5.49,5.1,4.62,5.78,3.46
CCGATTAACATCAAATTTCCCCTTGATGTTAATCGGGTCTTGATTCGCTTGACGCTGCTG,8.8,10.8,13.2,7.98,7.38,8.06,7.51
